Measurements from PubChem BioAssay.

tested on: Plasmodium falciparum Sir2 (PF13_0152, Sir2A); assay: Plasmodium falciparum Sir2A binding compounds – biochemical, small-molecule microarray, 635 nm fluorescence, primary screen (AID 1098); conditions: fluorescence 635 nm, higher = more signal;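 also: score merges spot fluorescence intensity with its signal-to-noise ratio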

| Compound | composite z-score |
| --- | --- |
| CCOC(=O)C1=C[C@@H](C(C)(C)C)N(S(=O)(=O)c2ccc(C)cc2)[C@H]1c1ccccc1 | 0.104 |
| COC(=O)[C@@]1(Cc2ccc(F)cc2)[C@H]2c3cc(C(=O)N4CCCC4)n(CC4CC4)c3C[C@H]2CN1C(=O)c1ccccc1 | 1.4 |
| CO[C@H]1O[C@H](CO)[C@@H](OC(=O)Nc2ccc(C#N)cc2)[C@@H]2OC(=O)[C@H](Cc3cccc(Br)c3)C/C=C/C[C@@H](Cc3cccc(Br)c3)C(=O)O[C@@H]12 | 0.717 |
| COC(=O)[C@@]1(Cc2ccccc2)[C@H]2c3cc(C(=O)N(C)C)n(CCn4cc([N+](=O)[O-])nc4C)c3C[C@H]2CN1C(=O)c1ccccc1 | 1.72 |
| Cc1ccc(N2C(=O)c3ccccc3[C@](C)(C(=O)NCc3ccccc3)[C@@H]2c2ccc(CO)cc2)nc1 | 1.39 |
| COC(=O)[C@@]1(Cc2ccc(F)cc2)[C@H]2c3cc(C(=O)N4CCCC4)n(C)c3C[C@H]2CN1C(=O)c1ccccc1 | 1.24 |
| CC(C)C(=C=CC[C@@H](O)c1cccc(OCCO)c1)C[C@@H](O)c1ccccn1 | 0.862 |
| O=C(O)[C@H]1C[C@H]2C(=O)N[C@@H](Cc3ccccc3)C(=O)N2[C@H]1c1cccc(OCCO)c1 | 0.348 |
| COc1ccc([Si](C)(C)[C@@H]2[C@@H](CC(=O)N3Cc4ccccc4C[C@H]3CO)O[C@]3(C(=O)N(Cc4ccc(N5CCC5=O)cc4)c4ccccc43)[C@H]2C)cc1 | 1.16 |
| Cc1ccc([C@H]2C(C(=O)O)=C[C@@H](C(C)(C)C)N2S(=O)(=O)c2ccc(C)cc2)cc1 | 1.03 |
